In PubChem BioAssay AID1794845 (National Center for Advancing Translational Sciences (NCATS), 2023):
Out of some 6,900 compounds screened, fewer than 10 were called active. The call rests on the fitted dose curve; in most records, active means well fitted curve in the direction sought with a large enough effect; inconclusive means small, poorly fitted or top-dose-only effect, or another doubt; inactive means no such curve, though single readings can be large or run the other way. Not all results are given here.

target: Metallo-beta-lactamase type 2 (Klebsiella pneumoniae) (UniProt C7C422); assay: qHTS to identify inhibitors of the New Delhi Metallo-beta-lactamase (NDM): primary screen against the NCATS Gemini Collection; conditions: NDM-1 enzyme, meropenem hydrolysis, absorbance 300 nm; series mostly up to 38.4 µM
Sequence (C7C422 whole entry, looked up): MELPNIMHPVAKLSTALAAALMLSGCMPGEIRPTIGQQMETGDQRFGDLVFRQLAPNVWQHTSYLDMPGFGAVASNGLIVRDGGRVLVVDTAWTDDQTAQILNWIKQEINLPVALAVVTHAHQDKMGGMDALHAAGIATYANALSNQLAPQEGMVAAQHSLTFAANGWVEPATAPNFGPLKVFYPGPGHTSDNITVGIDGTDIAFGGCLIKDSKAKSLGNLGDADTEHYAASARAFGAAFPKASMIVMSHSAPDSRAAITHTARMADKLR
Text: Assay Submitter (PI): James Inglese Ph.D., Patricia Dranchak Ph.D., Mahesh Aitha Ph.D. Assay Development and Screening Technology Laboratory (ADST) National Center for Advancing Translational Sciences (NCATS), Rockville, MD National Institute of Health (NIH), Bethesda, Maryland The metallo-beta-lactamases (MBL) are a main antibiotic resistance mechanism evolved by bacteria. There is an urgent clinical need for MBL inhibitors to mitigate this growing threat. To support a machine-based learning study, qHTS has been used to experimentally test inhibitors identified by prediction tools.
PROTOCOL TABLE (as described by Inglese et al., 2007) SEQUENCE No. (e.g., 1, 2, 3, etc.); […] (e.g., enzyme, Incubation, Reagent, etc.); VALUE; DESCRIPTION 1; NDM-1; 4 uL of 3 nM enzyme [2 nM final] in 50 mM HEPES (pH 7.0), 1 uM […], 0.01% Tween20; Use BioRaptr to dispense into Aurora black, clear bottom low base 1536-well plates 2; Compounds; 23 nL; Use Pin Tool (Wako) to transfer DMSO control and library compounds in DMSO 3; Incubate; >30 min 4; Reagent; 2 uL of 150 uM meropenem [50 uM final] 5; Incubate; 30 min. 6; Detector; Absorbance at 300 nm (bandwidth = 5 nm, 25 flashes/well) on Tecan Infinity NOTES (numbers refer to sequence above) 1; Column 1 of each plate received assay buffer without enzyme and columns 2-48 received enzyme for a final assay concentration of 2 nM. 2; Control plate contained DMSO in columns 1, 2, 3, and 4. 3; Compound interaction with enzyme. 4; Meropenem substrate was prepared in the same assay buffer as step 1 for a final assay concentration of 50 uM and added to all wells across the assay plates. 5; Substrate interaction with enzyme, plateau phase of kinetics. 6; Default reader settings were applied for absorbance read at 300 nm, bandwidth = 5 nm, 25 flashes/well. References: Inglese J, Shamu CE, Guy RK. 2007. Reporting data from high-throughput screening of small-molecule libraries. Nat Chem Biol. doi:10.1038/nchembio0807-438 Yasgar A, Shinn P, Jadhav A, Auld D, Michael S, Zheng W, Austin CP, Inglese J, Simeonov A. 2008. Compound Management for Quantitative High-Throughput Screening. J Lab Autom 13:79 - 89. doi:10.1016/j.jala.2007.12.004

outcome, inactive:
COc1ccc2c(c1)c(CN1C[C@@H](CO)[C@H](c3nc(C)no3)C1)cn2C
Nc1nc(CCC(=O)N[C@@H]2COCC[C@H]2Oc2ccc(CO)cc2)cs1
Cc1cccc2c1O[C@H]1[C@H](CO)CN([S+](=O)([O-])c3cccs3)[C@@H]21
Cc1cccc(C(=O)N2CC[C@H]3C(=O)NCCCCCCN(Cc4ccncc4)[C@@H]3C2)c1
Fc1ccc2nc(CO[C@H]3CN(C4CCOCC4)C[C@H]3F)[nH]c2c1
O=C(c1ccccc1)N1CCC2(CC(Cc3ccccc3)=NO2)C1 (stereo not drawn)
CCc1nc2c(c(-c3ccc(O)cc3)n1)CN(Cc1ccc(NC(C)=O)cc1)CC2
Cc1ncnc(N2CCN(C(=O)C3CCN(C(=O)C4CC4)CC3)CC2)c1C
O=C(CC1CCOCC1)Nc1ccc(N2CCOCC2)cc1
CCNc1ncc(C(=O)N[C@H](C2CCNCC2)C2CC(O)C2)cn1 (stereo partly drawn)
CCOC(=O)C1(Cc2ccccc2F)CCCN(C(=O)c2ccc3c(c2)OCCO3)C1 (stereo not drawn)
O=C(NC1CC(c2nnc(CO)n2C2CC2)C1)c1ccc2c(c1)CCO2 (stereo not drawn)
Nc1nc(CCCNC(=O)C2CC(=O)N(Cc3ccccn3)C2)cs1 (stereo not drawn)
Fc1ccc(-c2cccc(CN3CC4CCC(C3)N4c3ccc(C(F)(F)F)cc3)c2)c(F)c1
CC(=O)Nc1cccc(-c2ncc3c(n2)OCCN(CC2CC2)C3=O)c1
CN(C)CC1(O)CCN(C(=O)Cn2cc(C(=O)C3CC3)c3ccccc32)C1 (stereo not drawn)
Nc1ncccc1CNC(=O)[C@H]1CCC[C@H](O)C1
COc1ccc(-c2cc(-c3ccncc3)cn3cncc23)cc1
O=C1NCCOCCCN(S(=O)(=O)c2ccccc2)[C@H]2CCCC[C@@H]12
Cc1cc(C(=O)N2CC(N(C(=O)NC(C)C)C3CCOCC3)C2)nn1C
Cc1[nH]c2ccccc2c1CC(=O)NCc1ccccc1-n1cncn1
COC(=O)N1CCN(Cc2cc(=O)c3cc(F)ccc3[nH]2)CC1
CCCN(C)C(=O)c1c(-c2ccc(F)cc2)noc1[C@H](C)O
O=C(NCc1nc(-c2ncccn2)no1)C1CC2(CCNCC2)CN1 (stereo not drawn)
CC(C)N1CC[C@@H]2[C@H]1C(=O)NC[C@H](CCC(=O)NCc1ccc(F)cc1)N2C
Cc1cccc(O[C@H]2COCCN(c3nc4ccccc4o3)C2)n1
COc1ccc(NC(=O)C2CCN(C(=O)c3ncn4c3COC(c3ccccc3)C4)CC2)cc1Cl (stereo not drawn)
CC1(NC(=O)C2CC2)CN(Cc2nc(-c3ccccc3OCc3ccccc3)cs2)C1
